Assays:
Assay in all cases: log2 ratio of Biotin-Ahx-Ub-VS probe labelling (fragment/DMSO); higher = less target engagement (more negative = stronger competition), active = hit call of the paper (q ≤ 0.05, log2 ratio ≤ -1)
Conditions in all cases: compound concentration: 200 uM; treatment time: 3 h
[1] = target: USP34 (UniProt Q70CQ2)
Summary of the method: (§1)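 Triplicate samples of HEK293T lysate, 495 µg each, received fragment at 200 µM or vehicle for 3 h, followed by Biotin-Ahx-Ub-VS (0.5 µM final) for 1 h. After NeutrAvidin enrichment of labelled DUBs and LysC/trypsin digestion, peptides were run by diaPASEF LC-MS/MS. The values are average log2 fragment/vehicle ratios from global-median-normalised Spectronaut label-free quantities, tested by unpaired t-test on proteins having ≥2 unique peptides.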

[2] = target: T1, USP36 (UniProt Q9P275)
T1 sequence (whole entry): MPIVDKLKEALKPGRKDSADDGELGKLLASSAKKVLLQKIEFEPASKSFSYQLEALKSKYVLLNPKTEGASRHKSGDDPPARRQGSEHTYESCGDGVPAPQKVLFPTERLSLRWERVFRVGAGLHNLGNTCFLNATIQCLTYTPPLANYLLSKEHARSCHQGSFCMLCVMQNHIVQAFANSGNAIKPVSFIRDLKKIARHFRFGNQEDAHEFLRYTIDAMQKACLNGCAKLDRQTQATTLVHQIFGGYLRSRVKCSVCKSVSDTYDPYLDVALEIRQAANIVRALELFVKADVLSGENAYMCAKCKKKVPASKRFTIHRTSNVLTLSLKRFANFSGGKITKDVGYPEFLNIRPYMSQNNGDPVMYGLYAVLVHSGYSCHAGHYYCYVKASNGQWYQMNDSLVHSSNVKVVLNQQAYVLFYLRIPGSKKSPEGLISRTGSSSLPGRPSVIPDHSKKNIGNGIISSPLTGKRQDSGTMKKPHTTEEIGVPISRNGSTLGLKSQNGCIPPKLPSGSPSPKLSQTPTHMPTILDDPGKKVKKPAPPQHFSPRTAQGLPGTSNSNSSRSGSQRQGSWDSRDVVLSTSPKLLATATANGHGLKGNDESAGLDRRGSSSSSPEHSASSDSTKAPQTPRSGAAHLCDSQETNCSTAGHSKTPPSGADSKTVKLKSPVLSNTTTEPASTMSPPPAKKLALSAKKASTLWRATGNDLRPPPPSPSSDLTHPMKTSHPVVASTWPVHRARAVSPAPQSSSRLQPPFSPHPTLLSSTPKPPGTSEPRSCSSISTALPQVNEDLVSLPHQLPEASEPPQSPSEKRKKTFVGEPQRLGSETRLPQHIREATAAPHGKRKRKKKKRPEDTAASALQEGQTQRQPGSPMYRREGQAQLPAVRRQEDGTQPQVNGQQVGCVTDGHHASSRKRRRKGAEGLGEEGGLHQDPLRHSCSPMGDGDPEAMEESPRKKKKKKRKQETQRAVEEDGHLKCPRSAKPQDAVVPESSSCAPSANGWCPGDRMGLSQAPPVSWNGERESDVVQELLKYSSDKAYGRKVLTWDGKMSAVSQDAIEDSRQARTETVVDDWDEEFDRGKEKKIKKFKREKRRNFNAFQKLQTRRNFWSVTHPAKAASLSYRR
Summary of the method: as §1

[3] = target: T2, USP38 (UniProt Q8NB14)
T2 sequence (whole entry): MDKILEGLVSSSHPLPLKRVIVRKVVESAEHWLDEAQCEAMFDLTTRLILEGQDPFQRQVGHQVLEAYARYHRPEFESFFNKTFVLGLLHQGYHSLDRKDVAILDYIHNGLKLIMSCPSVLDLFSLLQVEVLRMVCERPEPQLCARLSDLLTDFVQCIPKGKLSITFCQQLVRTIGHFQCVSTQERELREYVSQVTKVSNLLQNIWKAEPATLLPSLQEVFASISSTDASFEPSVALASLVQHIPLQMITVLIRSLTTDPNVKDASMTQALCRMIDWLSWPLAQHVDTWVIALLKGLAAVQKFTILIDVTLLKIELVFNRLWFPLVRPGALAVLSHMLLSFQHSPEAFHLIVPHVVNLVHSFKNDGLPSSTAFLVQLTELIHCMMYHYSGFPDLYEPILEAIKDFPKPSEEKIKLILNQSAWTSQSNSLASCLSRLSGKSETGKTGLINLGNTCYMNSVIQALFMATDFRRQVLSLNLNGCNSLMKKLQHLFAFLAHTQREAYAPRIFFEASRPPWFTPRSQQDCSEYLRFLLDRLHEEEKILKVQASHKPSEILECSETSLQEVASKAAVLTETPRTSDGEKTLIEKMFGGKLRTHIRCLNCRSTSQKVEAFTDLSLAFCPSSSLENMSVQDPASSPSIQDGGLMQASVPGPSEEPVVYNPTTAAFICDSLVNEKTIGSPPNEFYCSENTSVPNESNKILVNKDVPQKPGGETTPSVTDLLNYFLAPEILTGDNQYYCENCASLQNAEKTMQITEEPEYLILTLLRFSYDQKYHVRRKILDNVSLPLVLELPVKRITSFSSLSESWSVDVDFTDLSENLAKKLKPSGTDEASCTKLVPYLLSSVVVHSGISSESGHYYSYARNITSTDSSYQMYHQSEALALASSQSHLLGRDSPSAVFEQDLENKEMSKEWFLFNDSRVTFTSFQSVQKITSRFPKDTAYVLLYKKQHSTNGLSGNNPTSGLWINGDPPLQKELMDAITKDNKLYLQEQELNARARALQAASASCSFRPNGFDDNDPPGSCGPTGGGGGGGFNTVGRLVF
Summary of the method: as §1

[4] = target: T3, USP39 (UniProt Q53GS9)
T3 sequence (whole entry): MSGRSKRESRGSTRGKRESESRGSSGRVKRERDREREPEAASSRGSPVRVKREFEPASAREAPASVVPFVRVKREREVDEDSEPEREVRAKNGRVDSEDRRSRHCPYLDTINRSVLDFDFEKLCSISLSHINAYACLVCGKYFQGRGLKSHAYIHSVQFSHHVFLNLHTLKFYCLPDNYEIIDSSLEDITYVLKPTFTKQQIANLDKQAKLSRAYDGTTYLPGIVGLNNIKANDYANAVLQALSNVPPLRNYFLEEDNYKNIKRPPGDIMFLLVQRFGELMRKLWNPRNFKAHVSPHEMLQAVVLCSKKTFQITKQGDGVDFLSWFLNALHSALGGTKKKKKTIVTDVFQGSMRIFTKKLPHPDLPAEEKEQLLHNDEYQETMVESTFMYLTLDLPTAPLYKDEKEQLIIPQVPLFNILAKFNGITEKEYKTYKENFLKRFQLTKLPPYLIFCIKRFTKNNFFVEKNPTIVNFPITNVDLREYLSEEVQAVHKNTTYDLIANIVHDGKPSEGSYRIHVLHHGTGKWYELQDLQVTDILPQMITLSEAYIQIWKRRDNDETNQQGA
Summary of the method: as §1

[5] = target: T4, USP4 (UniProt Q13107)
T4 sequence (whole entry): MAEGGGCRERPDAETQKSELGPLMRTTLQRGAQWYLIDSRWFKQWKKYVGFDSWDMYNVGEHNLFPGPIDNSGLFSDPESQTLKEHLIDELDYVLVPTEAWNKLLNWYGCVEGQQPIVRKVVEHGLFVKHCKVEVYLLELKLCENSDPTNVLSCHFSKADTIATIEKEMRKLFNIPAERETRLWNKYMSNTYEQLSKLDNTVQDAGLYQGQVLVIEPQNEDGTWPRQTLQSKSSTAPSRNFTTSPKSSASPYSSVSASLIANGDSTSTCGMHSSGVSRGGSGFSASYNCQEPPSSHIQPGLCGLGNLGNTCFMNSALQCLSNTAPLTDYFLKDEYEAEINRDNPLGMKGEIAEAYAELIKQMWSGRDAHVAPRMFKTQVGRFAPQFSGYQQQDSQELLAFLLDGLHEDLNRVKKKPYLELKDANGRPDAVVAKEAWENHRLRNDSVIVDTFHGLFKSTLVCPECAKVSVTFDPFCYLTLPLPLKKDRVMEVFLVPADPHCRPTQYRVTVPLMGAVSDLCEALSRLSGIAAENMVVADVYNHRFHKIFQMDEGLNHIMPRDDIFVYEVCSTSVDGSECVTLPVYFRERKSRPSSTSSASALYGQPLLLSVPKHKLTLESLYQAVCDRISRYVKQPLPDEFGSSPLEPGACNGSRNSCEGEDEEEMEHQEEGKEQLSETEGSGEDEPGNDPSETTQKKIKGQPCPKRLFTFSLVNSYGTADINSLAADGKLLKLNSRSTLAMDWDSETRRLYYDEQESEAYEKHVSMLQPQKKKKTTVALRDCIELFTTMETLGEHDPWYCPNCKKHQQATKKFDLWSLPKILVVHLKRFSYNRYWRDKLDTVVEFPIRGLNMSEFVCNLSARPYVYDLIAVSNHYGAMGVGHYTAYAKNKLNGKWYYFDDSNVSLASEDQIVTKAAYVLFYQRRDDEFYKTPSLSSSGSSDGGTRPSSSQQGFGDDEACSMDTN
Summary of the method: as §1

Measured: log2 ratio of Biotin-Ahx-Ub-VS probe labelling

USP34, sequence (Q70CQ2 whole entry, the tested form may be a part): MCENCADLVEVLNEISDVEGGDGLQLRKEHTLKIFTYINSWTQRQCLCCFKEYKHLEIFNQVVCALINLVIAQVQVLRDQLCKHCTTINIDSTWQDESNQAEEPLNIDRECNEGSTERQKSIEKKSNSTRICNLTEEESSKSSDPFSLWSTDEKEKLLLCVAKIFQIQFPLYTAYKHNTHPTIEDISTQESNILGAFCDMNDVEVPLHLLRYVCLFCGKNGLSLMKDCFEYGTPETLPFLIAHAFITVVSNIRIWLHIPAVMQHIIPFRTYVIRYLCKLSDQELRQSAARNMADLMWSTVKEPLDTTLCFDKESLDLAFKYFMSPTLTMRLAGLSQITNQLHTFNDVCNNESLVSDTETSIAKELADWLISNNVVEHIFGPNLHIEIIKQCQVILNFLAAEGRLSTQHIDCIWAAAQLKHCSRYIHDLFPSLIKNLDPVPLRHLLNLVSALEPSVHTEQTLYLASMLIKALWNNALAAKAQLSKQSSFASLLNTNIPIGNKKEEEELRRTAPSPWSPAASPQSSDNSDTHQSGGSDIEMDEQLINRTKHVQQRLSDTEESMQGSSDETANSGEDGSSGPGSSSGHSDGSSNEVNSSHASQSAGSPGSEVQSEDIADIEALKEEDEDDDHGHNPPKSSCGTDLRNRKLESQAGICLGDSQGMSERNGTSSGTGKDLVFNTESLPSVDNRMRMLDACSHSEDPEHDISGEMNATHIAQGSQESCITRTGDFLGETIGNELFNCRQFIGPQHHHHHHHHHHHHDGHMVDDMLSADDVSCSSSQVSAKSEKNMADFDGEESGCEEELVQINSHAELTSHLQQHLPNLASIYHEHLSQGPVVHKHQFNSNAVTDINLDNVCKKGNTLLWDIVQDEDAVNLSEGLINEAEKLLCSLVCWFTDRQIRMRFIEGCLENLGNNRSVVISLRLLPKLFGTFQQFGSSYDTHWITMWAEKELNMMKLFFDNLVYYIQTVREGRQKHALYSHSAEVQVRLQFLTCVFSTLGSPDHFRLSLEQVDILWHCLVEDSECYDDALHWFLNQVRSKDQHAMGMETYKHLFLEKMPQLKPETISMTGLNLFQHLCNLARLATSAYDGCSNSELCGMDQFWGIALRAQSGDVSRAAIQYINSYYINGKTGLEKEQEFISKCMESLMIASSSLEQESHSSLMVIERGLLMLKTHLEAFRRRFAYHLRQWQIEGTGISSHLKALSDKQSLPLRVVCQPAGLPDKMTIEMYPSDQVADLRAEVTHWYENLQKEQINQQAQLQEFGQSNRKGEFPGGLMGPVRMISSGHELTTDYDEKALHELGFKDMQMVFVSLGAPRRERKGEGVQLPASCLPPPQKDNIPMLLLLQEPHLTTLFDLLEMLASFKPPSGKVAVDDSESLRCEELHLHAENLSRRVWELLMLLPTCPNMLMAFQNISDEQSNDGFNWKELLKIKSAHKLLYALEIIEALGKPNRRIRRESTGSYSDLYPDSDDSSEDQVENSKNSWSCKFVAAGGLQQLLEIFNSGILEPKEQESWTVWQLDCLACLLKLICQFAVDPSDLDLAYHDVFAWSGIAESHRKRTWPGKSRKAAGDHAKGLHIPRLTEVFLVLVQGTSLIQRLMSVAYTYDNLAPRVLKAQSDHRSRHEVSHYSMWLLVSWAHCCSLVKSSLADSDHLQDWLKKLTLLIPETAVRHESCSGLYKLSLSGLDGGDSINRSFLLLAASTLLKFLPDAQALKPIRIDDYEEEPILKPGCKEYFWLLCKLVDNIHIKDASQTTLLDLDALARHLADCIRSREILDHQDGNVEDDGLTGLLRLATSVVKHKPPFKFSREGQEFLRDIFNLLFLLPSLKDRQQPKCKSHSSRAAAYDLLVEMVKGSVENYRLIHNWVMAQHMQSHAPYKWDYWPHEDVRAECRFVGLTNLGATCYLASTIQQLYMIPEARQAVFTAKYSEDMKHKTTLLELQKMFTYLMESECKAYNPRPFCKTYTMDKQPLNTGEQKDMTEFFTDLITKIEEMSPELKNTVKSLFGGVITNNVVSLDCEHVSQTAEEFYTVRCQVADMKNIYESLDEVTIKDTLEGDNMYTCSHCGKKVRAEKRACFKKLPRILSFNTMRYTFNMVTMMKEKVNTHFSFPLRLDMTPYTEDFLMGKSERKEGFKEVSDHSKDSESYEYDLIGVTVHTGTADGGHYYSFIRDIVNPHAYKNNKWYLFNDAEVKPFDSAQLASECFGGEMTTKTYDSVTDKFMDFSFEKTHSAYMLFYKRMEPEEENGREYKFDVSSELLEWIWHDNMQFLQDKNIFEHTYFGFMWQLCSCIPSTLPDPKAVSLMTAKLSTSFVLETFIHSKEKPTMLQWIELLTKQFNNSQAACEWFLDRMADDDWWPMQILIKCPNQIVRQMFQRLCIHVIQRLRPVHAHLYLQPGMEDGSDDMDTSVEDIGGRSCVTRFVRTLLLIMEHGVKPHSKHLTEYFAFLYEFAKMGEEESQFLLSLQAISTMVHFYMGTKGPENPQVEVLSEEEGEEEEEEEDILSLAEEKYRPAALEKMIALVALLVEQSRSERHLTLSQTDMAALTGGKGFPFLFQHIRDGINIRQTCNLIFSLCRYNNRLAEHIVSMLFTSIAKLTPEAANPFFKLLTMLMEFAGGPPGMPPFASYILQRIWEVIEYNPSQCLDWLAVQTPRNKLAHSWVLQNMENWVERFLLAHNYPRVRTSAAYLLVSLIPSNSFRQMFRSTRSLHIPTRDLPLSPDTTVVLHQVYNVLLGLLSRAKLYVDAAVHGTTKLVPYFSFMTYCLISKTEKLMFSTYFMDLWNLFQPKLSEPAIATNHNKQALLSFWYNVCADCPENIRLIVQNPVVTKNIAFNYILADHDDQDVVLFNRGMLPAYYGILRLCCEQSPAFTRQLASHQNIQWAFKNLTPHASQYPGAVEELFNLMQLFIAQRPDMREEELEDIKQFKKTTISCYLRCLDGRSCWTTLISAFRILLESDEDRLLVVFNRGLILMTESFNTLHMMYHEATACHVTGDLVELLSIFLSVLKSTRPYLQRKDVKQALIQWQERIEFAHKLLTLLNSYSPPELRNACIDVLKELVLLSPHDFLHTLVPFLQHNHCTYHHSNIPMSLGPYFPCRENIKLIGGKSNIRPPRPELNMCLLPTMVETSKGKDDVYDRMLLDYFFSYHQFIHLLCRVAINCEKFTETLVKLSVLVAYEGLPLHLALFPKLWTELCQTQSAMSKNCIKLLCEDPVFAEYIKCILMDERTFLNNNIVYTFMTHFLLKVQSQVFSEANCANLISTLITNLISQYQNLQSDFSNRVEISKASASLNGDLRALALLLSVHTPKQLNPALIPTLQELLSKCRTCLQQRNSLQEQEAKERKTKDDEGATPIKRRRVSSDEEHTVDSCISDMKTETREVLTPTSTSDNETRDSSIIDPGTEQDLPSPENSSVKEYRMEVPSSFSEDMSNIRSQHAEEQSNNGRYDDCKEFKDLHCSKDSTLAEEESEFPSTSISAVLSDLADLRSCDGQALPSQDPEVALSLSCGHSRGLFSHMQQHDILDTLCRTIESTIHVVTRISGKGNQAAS

CC(NC(=O)CCl)c1csc(-c2ccccc2)n1.Cl (stereo not given)
inactive: [1] -0.477 | [2] -0.276 | [3] -0.266 | [4] 0.0283 | [5] -0.166

— the supplement of paper PMC11732987, “Enantioselective OTUD7B fragment discovery through chemoproteomics screening and high-throughput optimisation” (Communications Chemistry, 2025)
